We go through 50 compounds from PubChem BioAssay AID743287 (Broad Institute, 2014).

The whole screen tested about 370,000 compounds, of which about 2,300 (0.62%) were called active.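 How the source made its calls: active means lowest replicate activation of at least 40%, so every replicate reaches that level; inactive means the rest.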 Shown is part of a subset that was picked to be rich in actives.

This test is described as follows: primary screen for activators of insulin secretion dependent on glucose, INS-1E cells, GLuc reporter luminescence (AID 743287).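 Further: 0% = median of neutral control wells and 100% = median of IBMX positive control wells.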 Conditions: INS-1E GLuc reporter insulin secretion, 2-3 h, at 16.6 µM, hits give high values.
Regarding `C[C@@H]1CN([C@H](C)CO)S(=O)(=O)c2ccc(C3=CCCC3)cc2O[C@H]1CN(C)C(=O)CC1CC1`, the activation was -5.57% (inactive). `O=C(C[C@@H]1CC[C@@H](NC(=O)C2CC2)[C@@H](CO)O1)NCc1ccccc1Cl`: the activation is -6.27% (inactive). The value for `COc1ccc(Cc2nnc(SCC(=O)Nc3ccc(C)c(C)c3)o2)cc1OC` was 71.9% (active). As to `CC(C)CC#Cc1ccc2c(c1)O[C@H](CN(C)Cc1cccnc1)[C@H](C)CN([C@@H](C)CO)S2(=O)=O`, the activation is -26.2% (inactive). In the case of `CCCCCN1CC(O)=C(c2nc(-c3ccc(Cl)cc3)cs2)C1=N`, the activation is 35.7% (inactive). The figure for `COc1ccc(CN2CCOC2=O)cc1OC` is 59.2% (active); for `CC(=O)N1[C@H](CN(C)S(=O)(=O)c2ccccc2)[C@H](c2ccccc2)[C@@H]1CO` it is 2.97% (inactive).

For `CC(=O)c1cccc(-c2cnc3c(NC=O)cc(-c4ccc(N5CCN(C)CC5)cc4)cn23)c1`, the activation is 9.93% (inactive). On to `C[C@H]1CN([C@@H](C)CO)C(=O)c2cc(NC(=O)Cc3cn(C)c4ccccc34)ccc2O[C@@H]1CN(C)Cc1ccc(Cl)c(Cl)c1`, for which the activation was 7.56% (inactive). The figure for `CC(C)NC(=O)N(C)C[C@H]1Oc2ccc(N(C)C)cc2CC(=O)N(C)C[C@@H]1C` is 0.073% (inactive); for `COc1ccc(CCNS(=O)(=O)c2ccc(Cl)s2)cc1OC` it is 40.9% (active). For `CSc1ccccc1C(=O)NCc1ccccc1`, the activation was -6.59% (inactive). The value for `C[C@H](NC(=O)[C@@H]1[C@@H](CO)[C@@H]2Cn3c(ccc(-c4cccc(F)c4)c3=O)[C@@H]2N1C)c1ccccc1` was -1.52% (inactive); that for `CC(C)CC#Cc1ccc([C@H]2[C@H]3CN(C(=O)c4cnccn4)CC(=O)N3[C@H]2CO)cc1` was 54.1% (active). The value for `COc1ccccc1C(=O)NC(=O)COC(=O)C1CC1` was -1.88% (inactive); that for `Cc1ccc(NC(=O)C2CCN(S(=O)(=O)c3ccc4c(c3)NC(=O)CO4)CC2)cc1C` was -23% (inactive). The figure for `Cc1nnc(NC(=O)CSc2nc(C3CCCCC3)nc3ccccc23)s1` is 16.1% (inactive); for `O=C(Cc1cccnc1)N1CC(=O)N2[C@@H](CO)[C@@H](c3ccc(C#CC4CCCCC4)cc3)[C@@H]2C1` it is -3.29% (inactive); for `CCOc1cc(C(=O)OCC(=O)Nc2cccc(C)c2)ccc1OCC(=O)N1CCOCC1` it is 7.48% (inactive).

Consider `CC1CC(=S)Nc2ccccc2N1Cc1ccccc1` (stereo not given), for which the activation is -14.5% (inactive). The figure for `Cc1nc2ccccn2c(=O)c1NC(=O)c1cccs1` is 3.74% (inactive); for `COCC(=O)N(C)C[C@H]1Oc2cc(C#CC3CCCC3)ccc2S(=O)(=O)N([C@H](C)CO)C[C@@H]1C` it is -6.72% (inactive); for `Brc1ccccc1/C=N/Nc1nc2ccccc2o1` it is 46.6% (active). On to `C/C=C/c1ccc(OCCOc2ccc(C=O)cc2OC)c(OC)c1`, for which the activation was 10.7% (inactive). The value for `CN(C)CCCNC(=O)C[C@H]1CC[C@H]2[C@@H](COC[C@H](O)CN2CC2CCCCC2)O1` was 1.49% (inactive); that for `CCCNC(=O)N1CC2(CN(C(=O)C3CCCCC3)C2)c2c([nH]c3cc(OC)ccc23)[C@@H]1CO` was 13.6% (inactive). In the case of `COC(=O)C[C@H]1C=C[C@H](NC(=O)Nc2ccc(C(F)(F)F)cc2)[C@@H](CO)O1`, the activation is 15.4% (inactive). The figure for `CC(C)NC(=O)N(C)C[C@H]1Oc2ccc(NS(C)(=O)=O)cc2C(=O)N(C)C[C@@H]1C` is -0.922% (inactive); for `O=C(COC(=O)c1cccc(Br)c1)Nc1cccc2c1C(=O)c1ccccc1C2=O` it is 98% (active). The value for `O=C(C[C@H]1C=C[C@H](NC(=O)c2cccc(F)c2)[C@@H](CO)O1)NCc1ccc(Oc2ccccc2)cc1` was 8.87% (inactive); that for `NC(=O)Nc1ccccc1C(=O)NCCc1ccccc1` was 16.6% (inactive); that for `COc1cccc(S(=O)(=O)N2CCC3(CC2)CN[C@H](CO)c2c3c3ccc(OC)cc3n2C)c1` was -2.73% (inactive). The figure for `C[C@H]1CN(C)C(=O)c2cccc(N(C)C)c2O[C@@H]1CN(C)C` is -6.84% (inactive); for `COc1ccc(CCNC(=O)CCn2c(=O)c3ccccc3n(CC(=O)NCC3CCCO3)c2=O)cc1OC` (stereo not given) it is 55.9% (active). `COc1cccc(C(=O)OCc2cc(=O)oc3c(C)c(C)ccc23)c1OC`: the activation was 8.16% (inactive). The value for `S=c1[nH]nc(-c2ccccc2)n1/N=C/c1c[nH]c2ccccc12` was 41.8% (active). With `COc1ccc(NC(=O)N(C)C[C@H]2Oc3c(NC(=O)Nc4cccc5ccccc45)cccc3C(=O)N([C@H](C)CO)C[C@@H]2C)cc1`, the activation was -5.46% (inactive). The value for `COc1cccc2cc(C(=O)NCc3ccc(C)cc3)c(=N)oc12` was 12.3% (inactive).

Consider `CN(C)C(=O)C[C@H]1CC[C@@H](NC(=O)Nc2cccc(F)c2)[C@H](CO)O1`, for which the activation was 3.3% (inactive). The value for `COC(=O)C1=C(C)N(Cc2cccc(C(F)(F)F)c2)C(=NCc2ccccc2)NC1c1ccccc1C(F)(F)F` (stereo not given) was 198% (active). The value for `Cc1cccc(C)c1NC(=O)C1CCCN1C(=O)OC(C)(C)C` (stereo not given) was 2.21% (inactive). The value for `CC=Cc1ccc2n(c1=O)C[C@H]1[C@H](CO)[C@@H](C(=O)NC3CCCC3)[C@@H]2N1C(=O)c1cnccn1` (mixture of isomers) was 3.54% (inactive); that for `O=C(c1ccccc1F)N1CC(=O)N2[C@H](CO)[C@H](c3ccc(-c4cccnc4)cc3)[C@H]2C1` was 27.6% (inactive); that for `CCC(=O)N1C[C@H](C)[C@H](OC)CN(C)C(=O)c2ccc(NC(=O)Nc3ccc(Cl)cc3)cc2OC[C@H]1C` was -31.9% (inactive). As for `O=C(c1cnccn1)N1CC(=O)N2[C@H](C1)[C@@H](c1ccc(C#CC3CCCCC3)cc1)[C@@H]2CO`, the activation is 1.34% (inactive). The figure for `COc1ccc2oc(=O)c(C(=O)NCc3ccccn3)cc2c1` is 70.8% (active); for `CCOc1ncccc1C(=O)Nc1ccc(S(=O)(=O)Nc2nc(C)cc(C)n2)cc1` it is 65.9% (active). The value for `CC(C)c1ccc(NS(=O)(=O)c2cn(C)c(=O)n(C)c2=O)cc1` was 18.1% (inactive); that for `CN1c2ccc(-c3ccc(F)cc3)cc2[C@@H]2[C@@H](CCN2C(=O)c2cccnc2)[C@H]1CO` was 18.2% (inactive). Consider `C[C@@H]1CN([C@@H](C)CO)C(=O)CCCn2cc(nn2)CO[C@@H]1CN(C)S(=O)(=O)c1ccccc1C#N`, for which the activation was 4.61% (inactive).
